Among the data in PubChem BioAssay AID2314 (National Center for Advancing Translational Sciences (NCATS), 2010) are max response values, retold here.

Each structure is given as a SMILES string. Out of some 300,000 compounds screened, about 37,000 (12%) were called active. The list comes from a sample in which actives are over-represented; it also holds similar structures and randomly drawn compounds. A number with no mark means an inactive call. Cut-off read from the data, not from the text of the source: active = max response mostly above about 13% (no sharp cut-off); inactive = mostly below about 14%.

The experiment is described as follows: Cycloheximide Counterscreen for Small Molecule Inhibitors of Shiga Toxin. Note: read at 38.3 µM for the half of the compounds with a filed dose; 0% is about no effect. The conditions noted are these: cell reporter, cycloheximide protein synthesis inhibition counterscreen; stronger effect = higher value. (In general: A counterscreen serves to expose hits that act by an unwanted route or on another target.)
Take `CCS(=O)(=O)N1Cc2ccccc2CC1C(=O)Nc1ccc(OC)cc1OC` (stereo not drawn): the max response was 3.12%. For `CCCCNC(=O)c1cn(CC)c2cc(N3CCN(C(=O)c4ccco4)CC3)c(F)cc2c1=O` the value was -2.67%; for `COc1ccc(C(=O)O)cc1S(=O)(=O)NCc1cccnc1`, 1.18%; for `OCCNc1nc(Nc2ccc(Cl)c(Cl)c2)nc2ccccc12`, 10.5% (active). For `c1ccc(-c2csc(N3CCc4ccccc4C3)n2)cc1` the value was 36.5% (active).

Take `Cc1cc(NC(=O)c2ccc(F)cc2)ccc1NC(=O)c1ccco1`: the max response was 9.36%.

Consider `Cc1cc(C)cc(NC(=O)NC2CCN(CC(=O)Nc3cccc(Cl)c3C)CC2)c1`, for which the max response is -0.314%.

In the case of `CCCN(CCC)C(=O)C1c2ccccc2Oc2ccccc21`, the max response is 3.35%. With `O=C(CSc1ncccn1)NC(=O)NCc1ccccc1` the figure was -1.54%; with `CC(=O)Nc1sc2c(c1C(c1cccc(F)c1)N1CCN(CCO)CC1)CCCC2` (stereo not drawn), -2.8%. Consider `COc1ccc(-c2oc(/N=C/N3CCCC3)c(C#N)c2-c2ccc(OC)cc2)cc1`, for which the max response was -5.61%. With `Cc1cccc(NS(=O)(=O)c2ccc([N+](=O)[O-])cc2)n1` the figure was -1.49%; with `Cc1cc2oc(=O)cc(-c3ccccc3)c2c(C)c1-c1ccc(OC(F)(F)F)cc1`, 17.1%. For `CCOC(=O)CSc1nc2ccc(C)cc2[nH]1` the value was 17% (active); for `CCOc1ccc(-n2c(SCC(=O)Nc3cc(C(=O)O)ccc3Cl)nc3ccccc3c2=O)cc1`, -4.94%. With `CN(C)c1nnnn1-c1ccc(Cl)cc1` the figure was -4.44%; with `CC(C)NC(=O)c1ccc(Cl)cc1Cl`, 8.78%; with `Cc1ccc(NC(=O)CN2CCc3ccccc3C2)cc1`, 16.3% (active).

On to `Cc1cc(-c2nnc(SCC(=O)Nc3ccc(F)cc3)n2N)n[nH]1`, for which the max response is 0.984%.

Consider `CCCc1c(C(=O)N/N=C(\C)CCc2ccc(OC)cc2)nnn1-c1nonc1N`, for which the max response is 11%. For `Nc1ccc(S(=O)(=O)Nc2nccc(/C=C/c3ccc(Br)s3)n2)cc1` the value was 0.595%; for `COCc1cc(=O)[nH]c(-c2ccc(C(F)(F)F)cc2)n1`, -0.991%; for `O=C(c1c(F)cccc1F)N1CCN(S(=O)(=O)c2ccc3c(c2)OCCO3)CC1`, 13.2%. For `COc1ccc(S(=O)(=O)N(CC(=O)NCc2ccco2)c2ccc(F)cc2)cc1`, the max response is -2.34%. For `Cc1cc(F)ccc1NC(=O)C(C)n1c2ccccc2c2nc(=O)cc(C)n21` (stereo not drawn) the value was -0.783%; for `N#C/C(=C(/O)Cc1cccc2ccccc12)c1nc2ccccc2s1`, -8.33%; for `O=C(/C=C/c1cccs1)c1cc(Cl)ccc1OC(=O)N1CCOCC1`, 23.9% (active).

As to `Cc1ccc(NC(=O)Cn2nc(C)c3ccccc3c2=O)c(C)c1`, the max response is -1.38%.
